aSyn 5UTR act – Activators via SNCA 5'UTR binding, MLPCN; AID 1814; actives 7.1% (n = 300,000); activity score, % (tested at 7.5 µM), hits read low; alpha-synuclein 5'UTR reporter, activators screen; in the data active = activity score below about -60%
* hit, by the source's call. Only a sample is shown.

SMILES	aSyn 5UTR act
Cc1cc2ccccn2c1C(C[N+](=O)[O-])c1ccc(N(C)C)cc1 (stereo not drawn)	-80*
O=S(=O)(c1ccccc1)n1ccc(-c2cnc(-c3ccccc3)s2)n1	-131*
COc1cccc(-c2nnc(NC(=O)c3ccco3)s2)c1	-97*
CCOc1cc(CNc2ccccc2)cc(Br)c1OCC(=O)NC(C)(C)C	49
Cc1cc(-c2ccc(Cl)s2)n[nH]1	-80*
CC(=O)O[C@H]1C(=O)[C@@]2(C)C([C@H](OC(=O)c3ccccc3)[C@]3(O)C[C@H](OC(=O)[C@H](O)[C@@H](NC(=O)c4ccccc4)c4ccccc4)C(C)=C1C3(C)C)[C@]1(OC(C)=O)CO[C@@H]1C[C@H]2O (stereo partly drawn)	102
C/C(=N/NC(=O)c1cc(C2CC2)[nH]n1)c1cccs1	84
CCOc1ccccc1NC(=O)c1ccc2ccccc2c1	-81*
O=C(NCCN1C(=O)C2C3C=CC(C3)C2C1=O)Nc1ccc(Br)cc1 (stereo not drawn)	-144*
Nc1c(C(=O)N2CCOCC2)sc2nc3c(cc12)CCCC3	76
O=C(NNC(=O)c1ccc(-c2ccccc2)cc1)c1ccccc1	-64*
CN(C)c1cccc(/C=C(\C#N)c2ccccc2)c1	-155*
Cc1cc2oc3ccc(NCCCn4ccnc4)cc3c(=O)c2cc1C	-86*
COc1cccc(-n2ccnc2SCC(=O)Nc2nccs2)c1	-73*
CCOC(=O)c1[nH]c2c(c1C)C(=O)CC(c1ccc(F)cc1)C2 (stereo not drawn)	59
O=C(Nc1ccc2c(c1)OCCO2)c1ccccn1	88
CCN(CC)CCN1C(=O)c2oc3ccccc3c(=O)c2C1c1ccc(F)cc1 (stereo not drawn)	-70*
CCOc1ccc(NC(=O)c2ccccn2)cc1	104
O=C(O)COn1c(-c2ccc(Cl)cc2)nc2ccc(Cl)cc21	-123*
COc1ccc(-c2cnnc(N/N=C/c3ccc(O)cc3)n2)cc1	-77*
COc1cccc(NC(=S)/C(=C(\[O-])c2ccc(OC(F)F)cc2)[n+]2ccccc2)c1	-66*
O=C(N/N=C/c1c(O)ccc2ccccc12)c1cccnc1	93
COc1ccc(OC)c(NC(=O)c2cc(-c3cc(C)ccc3O)n[nH]2)c1	-104*
CCCn1cnc2cc(NCc3ccccn3)ccc21	-71*
c1ccc(Sc2ncnc3c2oc2ccccc23)cc1	-180*
SMILES	aSyn 5UTR act
CCCCSc1nnc(-c2ccc(OC)cc2)n1C	-133*
O=c1c2ccccc2nc2ccc(NCc3ccco3)nn12	-144*
COc1cccc(-c2nc(N3CCN(C)CC3)c3ccccc3n2)c1O	-165*
COc1cccc(-c2csc(NC(=O)C3CC3)n2)c1	-161*
Brc1cccc(Nc2nc(-c3cccnc3)cs2)c1	-150*
COC(=O)c1c(NC(=O)CN2CCOCC2)sc2c1CCC(C)C2 (stereo not drawn)	-123*
COc1cc(/C=C/C(=O)CC(=O)/C=C/c2ccc(O)c(OC)c2)ccc1O	-85*
CC1CCC(NC(=O)c2ccc(NS(=O)(=O)c3ccc4[nH]c(=O)[nH]c4c3)cc2)CC1 (stereo not drawn)	-124*
CCCCN(CCCC)C(=S)N/N=C/c1c(C)[nH]n(-c2ccccc2)c1=O	93
c1ccc(-c2cc3ccccc3[nH]2)cc1	-139*
COCC1CCN(C(=O)c2cc(COc3ccccc3SC)on2)C1 (stereo not drawn)	-79*
Cc1ccc(/C(N)=N/OC(=O)c2ccc(F)cc2)cc1	-194*
Cc1ccc(C#N)c(SCc2nnc(-c3ccc(Cl)cc3)o2)n1	90
Cc1cc(N)n2ncc(-c3ccc(F)cc3)c2n1	-104*
CC(C)N=C1NN=C(c2ccc(Cl)c(Cl)c2)CS1	-228*
COc1cccc(C(=O)Nc2nnc(-c3ccccc3)s2)c1	-224*
CCOC(=O)c1cnn(-c2ccc(C)cc2)c1N	-100*
c1ccc(Oc2ccc(-c3ccn[nH]3)cc2)cc1	-79*
CN(C)c1cccc(C(=O)NNC(=S)NC2CCCC2)c1	-64*
COc1ccc(N2CCN(c3nc4ccccn4c(=O)c3C=O)CC2)cc1	-68*
O=C(Nc1ccc2c(c1)OCO2)c1cc(C2CC2)on1	-148*
Cc1ccc(C2CC(c3ccco3)=NN2S(C)(=O)=O)cc1 (stereo not drawn)	-63*
c1ccc(N2CCN(c3nc4ccccc4[nH]3)CC2)nc1	-136*
Cc1ccc(-c2nsc3c(N4CCC(C(N)=O)CC4)ncnc23)cc1	-99*
Cc1ccc(NC(=O)CCC(=O)c2cccs2)c(O)c1	-80*
SMILES	aSyn 5UTR act
COC(=O)c1cc(-c2ccccc2)sc1N	-77*
CC1CN(C(=O)Nc2ccc3c(c2)OCO3)CC(C)O1 (stereo not drawn)	-152*
Cc1cc(C(=O)CSc2ncccn2)c(C)n1-c1cccc(F)c1	-84*
O=C(Nc1ccc2nc(-c3ccc(Br)o3)[nH]c2c1)c1cccs1	-112*
c1ccc(CSc2nnc(-c3c[nH]c4ccccc34)o2)cc1	-151*
O=C(O)c1ccc(-c2noc(-c3ccc(F)cc3)n2)cc1	-93*
NNCCc1ccccc1	-133*
CC(=O)n1nc(-c2ccccc2)cc1-c1ccccc1	-133*
CCOC(=O)N1CCC(NC(=O)c2ccc3c(c2)sc2nc(-c4cccc(OC)c4)cn23)CC1	-213*
Cc1cccc(C)c1OCc1cc(C(=O)N2CCC(c3ccncc3)CC2)no1	-93*
COc1cc2c(cc1NC(=O)c1ccc3c(c1)OCO3)oc1ccccc12	-285*
O=C(Nc1nc2ccc(F)cc2s1)c1cccs1	-223*
O=c1n(-c2ccc(Br)cc2)cnn1-c1ncccc1[N+](=O)[O-]	-101*
CCCc1cc(C(=O)Nc2cccc([N+](=O)[O-])c2)cs1	-105*
CC(C)(C)c1ccc(C(=O)N2CCCC2)s1	-64*
Cc1ccc(C)c(-c2nnc(NC(=O)c3ccc([N+](=O)[O-])o3)o2)c1	-63*
c1cncc(CSc2ccc(-c3cccs3)nn2)c1	-110*
O=C(Nc1ccc2c(c1)OCCO2)N1CCOCC1	-80*
COc1ccc(/C(N)=N/OC(=O)c2cccc([N+](=O)[O-])c2)cc1OC	-96*
NNc1nc2ccc(Cl)cc2s1	-140*
O=C(COc1ccccc1)n1nc(-c2ccc(Cl)cc2)nc1NCc1ccco1	-132*
CCCCOC(=O)Nc1ccc(N2CCCCC2)cc1	-158*
O=Cc1c(-c2ccc(Cl)cc2)oc2ccc(O)cc12	-118*
O=C(c1ccco1)N1CCN(c2ncnc3c2oc2ccccc23)CC1	-113*
Cc1ccc(NC(=O)c2cc(=O)c3ccccc3o2)cc1	-190*
SMILES	aSyn 5UTR act
Oc1ccccc1-c1cc(-c2cccc(F)c2)n[nH]1	-234*
c1ccc(OCCSc2nc3ccccc3[nH]2)cc1	-128*
Nc1nc2ccccc2n1/N=C/c1ccc2c(c1)OCO2	-192*
Cc1ccccc1N=CC1=C(O)c2ccccc2C1=O	-138*
O=C(CSc1ccccc1)N1CCc2ccccc21	-113*
O=C(N=Nc1c(O)[nH]c2ccccc12)c1ccco1	-170*
CN(C)CCNC(=O)c1cc2sc3ccccc3c2s1	-127*
CN(C)c1ccc(NC(=O)CSc2nc(N)c(C(=O)Nc3ccc(N(C)C)cc3)s2)cc1	-151*
COC(=O)c1sc2nc3c(cc2c1N)COC(C)(C)C3	-131*
Cc1cc(NC(=O)c2ccccc2F)ncc1NC(=O)c1cccs1	-63*
O=C(COC(=O)c1ccccc1NC(=O)c1ccco1)NCCC1=CCCCC1	-92*

Screening data (PubChem)
